# ChEMBL document CHEMBL3988442, “University of Dundee, Small-Polar-MMV Screening Library” (2021)
# In all, about 48,000 compounds went through this assay and about 13,000 (27%) showed an effect of 50% or more. The list shows a part of the results.
# Tested on: Wolbachia pipientis
# Assay: Anti-Wolbachia Cell-Based Screen
# Assay type: functional
# Parameters: scale not given: in the data most compounds retested in dose-response had high values
# Settings: 5 µM
row,Structure (SMILES),Percent Effect
1,C[C@@H]1CN(C(=O)c2c[nH]c(=O)c(Cl)c2)CC[C@@]1(O)C1CCOCC1,3.711%
2,CN1CCC[C@H]1c1nc(-c2cncnc2N)no1,-19.35%
3,CC(O)CN1CCN(C(=O)c2ccc(Br)o2)CC1 (centres undefined),-12.79%
4,Cc1noc(C)c1CN(C)C(=O)COc1cccc(C#N)c1,-12.54%
5,CCCN1CCC(Cc2nn3c(C(C)C)nnc3s2)CC1,-24.84%
6,COc1cccc(S(=O)(=O)NC(=O)CC2CCCO2)c1 (centres undefined),94.52%
7,Cc1nn(C)c(C)c1CCNC(C)c1ccc(-n2ccnc2C)cc1 (centres undefined),-1.532%
8,CC(C)NC(=O)[C@H]1C[C@@H]2[C@@H](C1)OCCN2Cc1ccsc1.O=C(O)C(F)(F)F,9.511%
9,COc1ccc(CNC(=O)NC2CCN(CC3CCCC3)CC2)cn1,15.19%
10,Cc1ccc(S(=O)(=O)Cc2noc([C@@H]3C[C@@H](O)CN3C)n2)cc1,-3.09%
11,CN1CCN(Cc2cn3c(n2)CN(C(=O)c2ccccn2)CC3)CC1.O=C(O)C(F)(F)F.O=C(O)C(F)(F)F.O=C(O)C(F)(F)F,6.364%
12,O=C(O)C(F)(F)F.c1csc(CN2CCCn3cnc(COCC4CC4)c3C2)c1,-4.67%
13,Cn1c(=O)[nH]c(=O)n2c(CC(=O)Nc3ccc(Cl)c(Cl)c3)cnc12,103.6%
14,CC(=O)NC[C@]1(O)CCN(C(=O)c2ccc(F)c(Cl)c2)C[C@H]1O,117.5%
15,Cn1nc2c(cc1=O)CN(Cc1nc(C3CC3)no1)CC2,27.59%
16,Cc1nc(CN2CCCN(C(=O)C3(C#N)CCCCC3)CC2)cs1,-0.8463%
17,CN(C(=O)c1ccncc1F)c1ccccc1S(C)(=O)=O,0.2118%
18,CCc1nnc2n1CCN(C(=O)c1cc(Br)c[nH]1)C2,2.696%
19,Cc1ccc(C)c(OC2CCN(C(=O)NCC(=O)N3CCCC3)CC2)c1,99.13%
20,CCN(CC)c1ccc(-c2nc(-c3cccc(OC)c3OC)no2)cn1,-1.328%
21,O=C(NCC1CCOC1)Nc1ccc(OCC(F)(F)F)nc1 (centres undefined),-13.99%
22,CCCS(=O)(=O)N1CC[C@@H]2[C@@H]1CC(=O)N2Cc1csc(C)n1,71.41%
23,COCC1CN(S(=O)(=O)c2cccc(F)c2)Cc2nccn2C1 (centres undefined),114.5%
24,Cc1ccc(C(C)N(C)Cc2nc3c(cnn3C)c(=O)[nH]2)cc1 (centres undefined),-5.253%
25,O=C(N[C@@H]1CCN(C(=O)c2cc[nH]c2)C[C@H]1O)c1ccccn1,16.73%
26,CC(C)(C)OC(=O)N1CCCc2ccc(NCc3ccon3)cc21,-9.372%

row,Structure (SMILES),Percent Effect
1,Cc1cc(NC(=O)CCN2CCCCC2Cn2cccn2)no1 (centres undefined),107.3%
2,O=C(O)C(F)(F)F.O=C(c1ccccc1)N1CCO[C@@H]2CN(c3ncccn3)C[C@@H]2C1,5.105%
3,Cc1cccc(C(C(=O)NCCc2nc(C)cc(=O)[nH]2)N(C)C)c1 (centres undefined),7.079%
4,CC(C)NC(=O)CS(=O)(=O)Cc1cc(Cl)c2c(c1)OCCO2,2.891%
5,Cc1nonc1C1CCCN1C(=O)CCc1cc2n(n1)CCCNC2 (centres undefined),9.259%
6,COCCN(Cc1ccc(F)cc1Cl)C(=O)c1ccccn1,-0.554%
7,COc1cc2c(nn1)CCN(Cc1nc(Cc3ccccc3)no1)C2,-1.36%
8,O=C(O)C(F)(F)F.O=C(O)C(F)(F)F.O=C(O)C(F)(F)F.c1cncc(CN2CC[C@@H]3[C@@H]2CCN3Cc2ccc3c(c2)OCO3)c1,-20.95%
9,COc1ccc(-c2cc(CN)nc3ccnn23)cc1.Cl,124.4%
10,CCn1cnnc1CNC(=O)N1CCN(c2ccccc2O)CC1,92.65%
11,C=C(C)COc1cccc(C(=O)N(CC)Cc2nc(COC)no2)c1,-39.48%
12,CC(NCCCn1ccnc1)c1ccc(N2CCOC2=O)cc1 (centres undefined),-1.07%
13,Cc1cccc(C)c1Oc1ncccc1CNC(=O)C1(C)CCCNC1 (centres undefined),9.373%
14,COc1ccccc1OCCNC(=O)NCC(C)C,-1.191%
15,Cc1ccc(CNC(=O)N(Cc2ccccc2F)C2CC2)cn1,-4.204%
16,c1ncn(CC2CCCCN2Cc2csc(C3CCCC3)n2)n1 (centres undefined),3.175%
17,Cc1cnc(C)c(N2CCN(CCCc3ccncc3)CC2)n1,-5.646%
18,CC1CCC(NC(=O)Nc2ccc(CC(=O)N(C)C)cc2)CC1 (centres undefined),5.136%
19,CC(C)=CCC1(C(=O)O)CCCN(c2ccnc(N)n2)C1 (centres undefined),0.6776%
20,COc1cc(F)c(S(=O)(=O)N2CCN(C)Cc3ccccc32)cc1OC,-10.31%
21,COCCC(=O)N1CCN(C)c2ncccc2C1,-0.6435%
22,O=C(CN1CCS(=O)(=O)CC1)NCc1ccccc1F,-2.021%
23,CCCS(=O)(=O)N1C[C@H]2C[C@H](C(=O)N(C)C)[C@@H](C1)O2,1.854%
24,CN(C)S(=O)(=O)c1ccc(CNC(=O)C2CC2)cc1,8.545%
25,CCc1nccn1-c1cccc(C2CCCN(C3CCCCC3)C2)n1 (centres undefined),96.78%
26,O=C(N[C@@H]1CC[C@@H](N2CCCC2)[C@@H]1O)c1cc2ccccc2[nH]1,132.3%

row,Structure (SMILES),Percent Effect
1,CN(C1CCN(c2ccccn2)CC1)S(=O)(=O)c1cccc(F)c1,13.53%
2,CC(C(=O)N1CCCCCC1)N1CCN(Cc2nccn2C)CC1 (centres undefined),103.6%
3,CCc1nc(C)c(C(=O)N2CCNCC2C(=O)Nc2ccc(C)nc2)o1 (centres undefined),1.705%
4,COCc1nc(C(=O)N2CCCC(n3ccnc3C(C)C)C2)cs1 (centres undefined),114%
5,CC(C)N1CCN(S(=O)(=O)c2ncn(C)c2Cl)CC1,22.53%
6,Cc1ccc(C(=O)N2CCCc3c(c(=O)n(C)n3C)C2)o1,-7.196%
7,CC1(C)[C@H]2CC=C(CN3CCCn4nc(CNS(C)(=O)=O)cc4C3)[C@@H]1C2,-5.008%
8,CN(Cc1ccc(CCC(C)(C)O)cc1)Cc1cccnc1,-22.62%
9,c1cc(-c2c[nH]c([C@@H]3COCCN3Cc3ncc[nH]3)n2)ccn1,-5.75%
10,CCCc1nc(C(=O)N2CCN(C(=O)OC)CC2)cs1,-2.631%
11,Cc1ccc(O)c(C(=O)NCCCS(=O)(=O)Cc2ccccc2)c1,-4.048%
12,Cc1cc(N(C)Cc2ncc(-c3ccccc3C(=O)O)s2)ncn1,81.06%
13,Cc1nc(C)c(CCNC(=O)NC2CC(=O)N(C(C)(C)C)C2)s1 (centres undefined),-0.9476%
14,O=C(Nc1ccccc1)C1CCCN(c2cc(-n3cncn3)ncn2)C1 (centres undefined),-3.274%
15,CN(CC(=O)NC(Cc1ccsc1)c1cccnc1)Cc1cccnc1.Cl (centres undefined),75.58%
16,CCC(O)CNC(=O)c1cc(COc2ccc(OC)cc2Cl)[nH]n1 (centres undefined),4.505%
17,OC1(CN2CCCCC2)CCN(c2cc(C(F)(F)F)ccn2)C1 (centres undefined),106.3%
18,CCc1n[nH]c(C2CN(C(=O)CCc3cccs3)CCO2)n1 (centres undefined),3.606%
19,CC(C)CCC(=O)NCC(=O)N1CCCCCC1c1ccco1 (centres undefined),14.42%
20,COc1ccc(Cl)cc1C(=O)N1C[C@H](C(C)C)[C@@H](N)C1,105.5%
21,Cc1nn(C)cc1C(C)Nc1ncnc2sccc12 (centres undefined),-14.94%
22,CCn1ccnc1CN1CCCN(C(=O)c2ccc(C#N)cc2)CC1,-7.951%
23,O=C(NCCn1ccc(-c2ccccn2)n1)C1CC1,-0.9217%
24,CC(C)Nc1nc2c(cc1C(=O)N(C)C)CCNCC2.O=C(O)C(F)(F)F.O=C(O)C(F)(F)F,-6.085%
25,CN1CCOC(CNC(=O)CCCOCCc2ccccc2)C1 (centres undefined),-8.698%
26,CCc1nnc2n1CCN(C(=O)c1ccc3c(c1)NC(=O)CO3)C2,-1.668%

row,Structure (SMILES),Percent Effect
1,Cc1ccc2nc3n(c2c1)[C@@H](CNC(=O)c1ccncc1)COC3,-11.4%
2,O=C(c1cn(-c2cc(N3CCSCC3)ncn2)cn1)N1CCOCC1,2.163%
3,CCOCCCC(=O)N1CCN(C(=O)Cc2cccc(OC)c2)CC1,-5.603%
4,CN(C)CCNC(=O)C1Cc2nc(-c3ccccc3)sc2N1CC1CC1.O=C(O)C(F)(F)F (centres undefined),101.2%
5,CCc1oc(C(=O)OC)cc1Cn1cccc(C(F)(F)F)c1=O,2.78%
6,COc1coc(C(=O)Nc2nc(-c3ccccn3)cs2)cc1=O,131%
7,Cc1cc(C)c(C(=O)NC(c2nnc3n2CCNCC3)C(C)C)c(C)c1 (centres undefined),-5.156%
8,CS(=O)(=O)N1C[C@H]2CCCN(Cc3ccsc3)[C@H]2C1.O=C(O)C(F)(F)F,-0.02998%
9,Cc1cc(C2CCCN(C(=O)COc3cc(F)ccc3F)C2)n[nH]1 (centres undefined),-12.04%
10,O=C1CC(C(=O)O)C2(CCN(C(=O)NCc3ccc(Cl)cc3)CC2)N1 (centres undefined),6.317%
11,CCc1oc(C(=O)NC(C)Cc2cnccn2)cc1CN1CCCC1 (centres undefined),92.2%
12,COc1ccc(CN2C[C@@H](OCc3csc(C)n3)[C@H]3COC[C@H]32)cc1.O=C(O)C(F)(F)F,-4.618%
13,COc1ccc(CN2C[C@@H]3CN(S(=O)(=O)C4CC4)C[C@@H]3C2=O)cc1,-20.01%
14,COc1ccc(CN(C)c2ccc(-c3nccn3C)nn2)cc1OC,-9.583%
15,Cc1cnn(CC2CCCCN2C(=O)c2cccnc2N(C)C)c1 (centres undefined),94.82%
16,CN(CCC(F)(F)F)Cc1nc2ccccc2c(=O)[nH]1,-3.599%
17,O=C1NC(C(=O)NCc2cccnc2Oc2ccccc2F)CO1 (centres undefined),117.3%
18,O=C(c1cc2ccccc2c(=O)[nH]1)N1CCN(CCO)CC1,-3.156%
19,CCNS(=O)(=O)C1CCN(C(=O)c2ccc(F)cc2)C1 (centres undefined),4.07%
20,CC(CO)NC(=O)Nc1ccc(COC2CCCC2)cc1 (centres undefined),8.692%
21,CCOC(=O)c1n[nH]cc1CN1CCOC(Cc2ccc(F)cc2)C1 (centres undefined),-1.908%
22,Cc1cc(NC(=O)CN2CCOC(Cn3nc(C)cc3C)C2)n(C)n1 (centres undefined),-0.6717%
23,CCOCCCNC(=O)C1(C)CCC(=O)N1c1ccccc1F (centres undefined),110.1%
24,Cl.Cl.O=C(CN1CCN(CC(O)C2CC2)CC1)NCc1ccccc1 (centres undefined),118.5%
25,CC(C)NC(=O)N[C@H]1C[C@@H](Cc2cc(CN3CCOCC3)on2)C1(C)C,-0.1597%
26,CCc1cc(C)c(C(=O)N2CCCC(c3nnn[nH]3)C2)o1 (centres undefined),6.83%
